D3 ag: D3 dopamine receptor (human) agonism. D3R DiscoveRx beta-arrestin cells, luminescence, 90 min. P35462. 410,000 tested, 0.58% active. max activation, %; in the data active = max activation above about 30%
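Cells at 1500/well, incubated overnight, then treated with pinned compounds (dopamine as control) for 90 min at 37 degrees C. DiscoveRx reagent added for 30 - 60 minutes at room temperature; luminescence read.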
B2AR arrestin: beta2AR (human) beta-arrestin recruitment activity. beta-arrestin recruitment to beta2AR, cell-based reporter. Potency, µM (top dose mostly 46.1 µM), hits mostly activators. 330,000 tested, 0.02% active; active = well fitted activation curve with a large enough effect; inconclusive = small, poorly fitted or top-dose-only effect; also: nearly all actives have a fitted effect of over 65% in size
Target sequence (P07550 whole entry, looked up): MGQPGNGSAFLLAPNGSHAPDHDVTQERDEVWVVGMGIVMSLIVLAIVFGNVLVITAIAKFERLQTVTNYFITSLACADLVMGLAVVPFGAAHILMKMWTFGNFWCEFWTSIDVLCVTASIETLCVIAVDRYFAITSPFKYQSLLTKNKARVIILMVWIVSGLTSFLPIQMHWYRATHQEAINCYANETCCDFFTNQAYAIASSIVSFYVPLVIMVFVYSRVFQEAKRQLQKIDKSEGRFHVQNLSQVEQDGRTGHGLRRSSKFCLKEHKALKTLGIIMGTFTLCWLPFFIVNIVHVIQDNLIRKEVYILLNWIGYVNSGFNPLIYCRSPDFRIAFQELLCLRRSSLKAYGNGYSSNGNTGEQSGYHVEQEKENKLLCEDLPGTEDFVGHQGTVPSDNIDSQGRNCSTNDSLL
D3 antag: D3 dopamine receptor (human) antagonism | D3R cells, DiscoveRx beta-arrestin luminescence, antagonist mode; active compounds read low | max response, negative = inhibition, % | 360,000 tested, 2.5% active | AID 652054; in the data active = max response below about -50%; inconclusive = no clear call, values can overlap the other calls
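Cells plated overnight at 1500 cells/well, then exposed to library compounds with dopamine controls for 90 minutes at 37 degrees C. DiscoveRx reagent added for 30–60 minutes at room temperature; luminescence read, quantitative HTS format.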
Giardia kill: Giardia lamblia killing; 340,000 tested, 0.15% active; Giardia lamblia trophozoite viability; activity change, % at 7.66 µM, hits read low; in the data active = activity change below about -80%; inconclusive = between about -30% and that limit;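 also: parasites exposed to compound for two days anaerobically before the ATP read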
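Giardia lamblia trophozoites (100 cells/well) were incubated with compounds for 48 h at 37 deg C under anaerobic conditions. Viability was read as ATP content by one-step luminescence after 15-30 min at room temperature.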
Of the large screens only hits and unclear results are named; the others gave an inactive call. The list is not random: actives were taken first. Their share in the collection is about 2.8%.

CCOC(=O)c1cccc(NC(=O)c2nn(-c3ccc(OC)cc3)c(=O)c3c2c2ccccc2n3C)c1	none (no result: B2AR arrestin, D3 antag, Giardia kill)
O=C(O)[C@H](CC(=O)N1C[C@H]2CCCC[C@H]2C1)Cc1ccccc1	none (no result: B2AR arrestin, D3 antag, Giardia kill)
CCCc1c(C(=O)OCC)nnc2c(-c3ccccc3)c(C)nn12	none (no result: B2AR arrestin, D3 antag, Giardia kill)
Cc1cc(C)n(-c2nc(NC(C)C)nc(NC(C)C)n2)n1	B2AR arrestin 13µM, D3 antag -51
C(=N\Nc1nc2ccccc2[nH]1)/c1c[nH]c2ccccc12	D3 ag 47
O=C(CN1CCC(NC(=O)c2ccccc2F)CC1)Nc1ccc2c(c1)OCO2	none
COc1ccc(Cl)cc1C(=O)Nc1ccc2oc(-c3ccc(C(C)(C)C)cc3)nc2c1	none (no result: B2AR arrestin, D3 antag, Giardia kill)
Cn1c(C=O)c(C#Cc2ccccc2)c2ccccc21	D3 ag 39
CCCN1CCC2(CC1)NC(C(=O)O)Cc1c2[nH]c2ccccc12 (stereo not drawn)	none
CCOC(=O)c1ccc(NC(=O)C(C)N(c2ccc(OCC)cc2)S(C)(=O)=O)cc1 (stereo not drawn)	none (no result: B2AR arrestin, D3 antag, Giardia kill)
CC(C)Nc1ccc(Nc2ccnc3cc4ccccc4cc23)cc1	D3 antag -79
CCCCC/C(C=O)=C\c1ccccc1	none (no result: B2AR arrestin, D3 antag, Giardia kill)
CCc1nc2c(OCCC3CCCCC3)cccn2c1N(C)C(=O)C(C)C	D3 antag inconclusive (no result: B2AR arrestin, Giardia kill)
COc1cc(OC)cc(C(=O)N[C@@H](CCSC)c2nc3ccccc3[nH]2)c1	D3 antag -56.0
COc1cc(N)c(Cl)cc1C(=O)N[C@H]1CCN(CCCOc2ccc(F)cc2)C[C@H]1OC	D3 antag -77
Cc1ccc(CNc2ccc(O)cc2)cc1	B2AR arrestin inconclusive, D3 antag -53, Giardia kill inconclusive
COc1ccc(/C=C/CN2CCC(Oc3ccc(C(=O)N4CCCCC4)cc3)CC2)cc1	none
COc1cccc(COCCN2CCN(S(=O)(=O)c3ccccc3)CCC2=O)c1	none (no result: D3 ag, B2AR arrestin, D3 antag)
Cc1ccc(C)c(S(=O)(=O)NC(C)C(=O)Nc2ccc(-c3nc4ccccc4s3)cc2)c1 (stereo not drawn)	D3 ag 51
Cc1ccc(-c2cnc(N)n2C)cc1C	D3 antag -101
CCOC(=O)C1CCN(c2ncnc3c2cnn3-c2ccc(OC)cc2)CC1	D3 ag 32.9
COCCCn1c(SCc2ccccc2)nc2cc(OC)c(OC)cc2c1=N	D3 ag 31
O=C(c1ccccc1)c1ccc(OCCCCN2CCCCC2)cc1	D3 antag -86.9
CCCOc1cccn2c(N(C)C(=O)c3ccccc3F)c(CC)nc12	D3 antag -72 (no result: B2AR arrestin, Giardia kill)
CCCCC1=CC2=CC(=O)C(C)(OC(=O)CC)C(=O)C2=CN1c1ccc(OC)cc1 (stereo not drawn)	none
CCC(=O)N1CCc2cc(S(=O)(=O)NCCC(=O)Nc3cc(C)ccc3OC)ccc21	none (no result: B2AR arrestin, D3 antag, Giardia kill)
COc1cc(NC(=O)C(C)Oc2ccccc2)c(OC)cc1NC(=O)c1ccccc1 (stereo not drawn)	D3 ag 36
COc1ccccc1-c1cc(C(=O)N/N=C/c2ccoc2)c2ccccc2n1	D3 antag -51
CC(=O)Nc1ccn(C2COC(COC(=O)c3ccccc3)O2)c(=O)n1 (stereo not drawn)	none (no result: B2AR arrestin, D3 antag, Giardia kill)
CC(=O)N1CCc2cc(C(=O)CN3CCN(c4ccccn4)CC3)ccc21	D3 ag 68
O=[N+]([O-])c1ccc(O)c(/C=N/n2cnnc2)c1	D3 antag -83
COc1cc(C2c3cc(O)c(OC)cc3CC(C(=O)O)C2CO)ccc1O (stereo not drawn)	D3 ag 71 (no result: B2AR arrestin)
O=C(CCC(=O)Nc1ccc(F)cc1)N/N=C/c1cc([N+](=O)[O-])ccc1O	D3 antag -70
O=C1Nc2ccc([N+](=O)[O-])cc2OC1CCN1CCOCC1 (stereo not drawn)	none
CCN(CC)P(=O)(Nc1ccc(C)cc1Br)c1ccc(N(C)C)cc1NC(=O)c1ccco1 (stereo not drawn)	D3 antag -60
CCOC(=O)N1CCC(Nc2c(Nc3ccc(F)cc3)c(=O)c2=O)CC1	D3 antag -89
Cc1ccc(-n2nc(C)c3c2OC(N)=C(C#N)C3c2ccccc2F)cc1 (stereo not drawn)	D3 antag -52
CC(C)Oc1ccc(C2CC(=O)N(Nc3ccc([N+](=O)[O-])cc3[N+](=O)[O-])C2=O)cc1 (stereo not drawn)	D3 antag -51
CCCS(=O)(=O)c1nc(S(=O)(=O)c2ccc(C)cc2)c(N2CCN(CC)CC2)s1	D3 antag -109
CCCc1c(C(=O)N/N=C(\C)c2ccc(O)cc2)nnn1-c1nonc1N	none
O=C1c2[nH]nc(-c3ccccc3O)c2C(c2cccc(OCc3ccccc3)c2)N1CCO (stereo not drawn)	none (no result: B2AR arrestin, D3 antag, Giardia kill)
O=C(N/N=C/c1cc(Br)cs1)c1c[nH]c2ccccc12	D3 antag inconclusive
CCCN(CCC)C(=O)Cn1c(=O)n(-c2ccc(C)c(C)c2)c(=O)c2c3c(sc21)CCCCC3	none (no result: B2AR arrestin, D3 antag, Giardia kill)
Cc1ccc(CN2CCN(/N=C/c3cc(Br)ccc3O)CC2)cc1	D3 antag -87
O=C(NCCN1CCC(n2c(=O)[nH]c3ccccc32)CC1)c1cc(F)cc(F)c1	D3 antag -101.1 (no result: B2AR arrestin, Giardia kill)
C=CSc1sc(Cl)c(N2CCOCC2)c1[N+](=O)[O-]	none
O=C(Nn1c(O)c(C=C2N=c3ccccc3=N2)sc1=S)c1ccccc1Cl	D3 antag -55
COc1ccccc1N1CCN(Cc2ccc(O)c3ncccc23)CC1	B2AR arrestin inconclusive, D3 antag -105
CC1=NOC2(C1)N(C)c1ccccc1C2(C)C (stereo not drawn)	none
COc1ccc(-c2nnc(CSc3nc4ccccc4c(=O)n3CC(C)C)o2)cc1OC	D3 ag 33
CCCC[C@H]1C2=C3[C@@H](CC(C(=O)OC)=C[C@@H](C(=O)OC)[C@H]3C(C)(C)C2=O)n2c(=O)n(C)c(=O)n21	none (no result: D3 ag, B2AR arrestin, D3 antag)
COc1ccc(CCNc2ncnc3c2cnn3-c2cccc(Cl)c2)cc1	none (no result: B2AR arrestin, D3 antag, Giardia kill)
CC(C)(CN1CCN(Cc2ccccc2)CC1)NS(=O)(=O)c1ccccc1	D3 antag -52
COc1cc(OC)c(C2=NOC(C(=O)N3CCCc4ccccc43)C2)cc1Cl (stereo not drawn)	D3 ag 32
O=C(c1ccc2c(c1)N(Cc1cccc(Cl)c1)C(=O)c1ccccc1S2(=O)=O)N1CCc2ccccc21	none (no result: B2AR arrestin, D3 antag, Giardia kill)
O=C(NCCN1CCCCC1)Nc1ccc(F)cc1	none
COC(=O)c1sc(NC(=O)c2cc(-c3ccccc3)nc3ccccc23)c(C#N)c1C	none
COc1ccccc1Nc1c2c(nc3ccc(NC(=O)c4cccc(OC)c4OC)cc13)CCCC2	D3 ag 54 (no result: B2AR arrestin, D3 antag, Giardia kill)
C=CCn1cc(-c2ccc(Cl)cc2)cc(C#N)c1=O	none
O=C(c1cc(C2CC2)nc2ccc(Br)cc12)N1N=C(C(F)F)CC1(O)C(F)F (stereo not drawn)	D3 antag -62
Cc1ccccc1Cn1nnc2c(=O)[nH]c(C3CCN(C(=O)c4ccccc4)CC3)nc21	none (no result: B2AR arrestin, D3 antag, Giardia kill)
Cc1ccc(-c2cc(C(=O)N(Cc3ccc(C(C)(C)C)cc3)Cc3ccco3)no2)cc1	none (no result: B2AR arrestin, D3 antag, Giardia kill)
